The panel holds about 79,000 compounds, 15% with a hit somewhere; the sample as a whole holds those more often. Calls of active or inactive are those of the source. Cut-off read from the data, not from the text of the source: active = growth inhibition above about 70%; inactive = the rest.

The first experiment is described as follows: NCI Yeast Anticancer Drug Screen. Data for the bub3 strain (AID 167). The settings on record: S. cerevisiae bub3 mutant strain, at 50.0 µM, hits give high values. An outline of the steps: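 Steps: expose the mutant yeast strain to compound; grow alongside vehicle-treated cultures; measure growth; express inhibition against the vehicle cultures.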
As for `O=C(O)c1cc2ccccc2o1`, the growth inhibition is -2.6% (inactive).
On the same count and under the same terms, to `O=C(O)CNC(=O)C(Cc1ccccc1)NC(=O)CNC(=O)C(CSC(c1ccccc1)c1ccccc1)NC(=O)C(CSC(c1ccccc1)(c1ccccc1)c1ccccc1)N1C(=O)c2ccccc2C1=O` (stereo not given) belongs -7.05% (inactive); to `CC(=O)N1CCC23C(=O)CC4C(=CCOC5CC(=O)N(c6ccccc62)C3C54)C1` (stereo not given), 3.55% (inactive); to `CCCCCCCN1C(=O)C(O)(c2ccc(C3(O)C(=O)N(CCCCCCC)c4ccccc43)s2)c2ccccc21` (stereo not given), 9.7% (inactive).
For the compound `CC(=O)C1C(=O)C(=O)N(c2ccc([N+](=O)[O-])cc2)C1=O` (stereo not given), the growth inhibition was -1.9% (inactive).
`Cc1cc([N+](=O)[O-])c2ncccc2c1`: the growth inhibition was -15.7% (inactive).
`CC(=O)c1cccc(NC(=O)OCC2CC3C=CC2C3)c1` (stereo not given): the growth inhibition is 52.8% (inactive).
On the same count and under the same terms, to `Nc1cc(Cl)c2c(c1)C(=O)c1ccccc1-2` belongs -5.3% (inactive); to `CN(CCSSCCN(C)/N=C/c1ccccc1)/N=C/c1ccccc1`, -10.7% (inactive).
Turning to `Cc1cc(C)n(-c2ccnc(-n3nc(C)cc3C)n2)n1`, the growth inhibition was 21.6% (inactive).
Same read-out and setting: then `CCO/C=C1/N=C(c2ccccc2Cl)OC1=O`, with -17.1% (inactive); and `COc1ccc(C2NC(C(=O)O)Cc3c2[nH]c2ccccc32)cc1OC` (stereo not given), with -4.3% (inactive).
On the same count and under the same terms, to `O=C(Cc1nc2ccccc2[nH]c1=O)c1cccnc1` belongs -4.75% (inactive); to `CC(=O)NC1C(OC2C(CO)OC(OCC3OC(n4ccc(N)nc4=O)C(O)C3O)C(NC(C)=O)C2O)OC(CO)C(O)C1O` (stereo not given), -3.45% (inactive); to `C#C[C@@H](CCCC)OC(=O)N[C@H](C)c1ccccc1`, 22.5% (inactive).
Same read-out and setting: to `O=C(Nc1cc(C(F)(F)F)ccc1Cl)C(=O)C(C(=O)c1ccc2ccccc2c1)C1OC(=O)c2ccccc21` (stereo not given) belongs 30.9% (inactive); to `Cc1n[n+](CC(=O)c2ccccc2)c2sc(N)nn12`, -16.1% (inactive); to `CC12CCC(C/C1=N\N=C(N)N)C2(C)C` (stereo not given), -5.05% (inactive).
In the case of `CC(=O)Nc1cc(Cl)ccc1C`, the growth inhibition is 5.95% (inactive).
On the same count and under the same terms, to `C1=Nc2ccccc2/C1=C/c1ccc2c(c1)OCO2` belongs 8.85% (inactive); to `CC(C)=C=CC(C)(C)NS(=O)(=O)NC(C)(C)C=C=C(C)C`, -16.6% (inactive).
On to `ClCCOCc1ccc(Cl)c(Cl)c1`, for which the growth inhibition is -18% (inactive).
On the same count and under the same terms, to `COC(=O)C1(C(C(=O)c2ccccc2)c2ccccc2)NC(=S)NC(=O)C1C#N` (stereo not given) belongs -15.4% (inactive); to `O=C1CCCC2=C1C(c1ccc(Cl)c(Cl)c1)C1=C(CCCC1=O)O2`, 12.6% (inactive); to `CCOC(=O)CCOc1ccccc1`, -0.85% (inactive).
In the case of `CCOP(=O)(OCCN(C)C)C(c1ccccc1)c1ccccc1` (stereo not given), the growth inhibition was -9.75% (inactive).
The same measure, in the same setting: to `Nc1nc(N)c2cc(CNc3ccc(C(=O)NC(C(=O)O)C(=O)O)cc3)ccc2n1` belongs -14.2% (inactive).
The same measure, in the same setting: to `CCC1(CC)C(=O)OC(=O)C1(CC)CC` belongs -10.9% (inactive).
Still for that read-out and setting: to `O=[N+]([O-])c1ccc(N=NN2CCOCC2)cc1` belongs -10.7% (inactive).
Regarding `CCc1ccc2c(c1)/C(=N\NC(N)=O)CCC2`, the growth inhibition was 9.8% (inactive).
The same measure, in the same setting: then `C/C(=N\NC(=O)CCCCC(=O)N/N=C(\C)c1ccc(C)cc1)c1ccc(C)cc1`, with -1.9% (inactive); and `Fc1ccc(-c2ncc(-c3ccccc3)o2)cc1`, with -14.8% (inactive).
As to `O=CNC1(CO)CCCCC1`, the growth inhibition is -18.1% (inactive).
As to `CN(C)c1ncnc2c1ncn2CC(O)CN` (stereo not given), the growth inhibition is 5.4% (inactive).
For the compound `COc1cc(C2CC(C)(N3CCCC3)Oc3cc4c(cc32)OCO4)cc(OC)c1OC` (stereo not given), the growth inhibition was -11.8% (inactive).
Turning to `Cc1cc2ccccc2n1CC(=O)N1CCCC1`, the growth inhibition was 15.9% (inactive).
In the case of `Cc1ccccc1CN`, the growth inhibition is 18.3% (inactive).
`CCn1c2c(c3ccccc31)[C@@H](c1ccc(Cl)cc1)CC1C(=O)N(c3ccccc3)C(=O)C21` (stereo not given in full): the growth inhibition was 38.4% (inactive).
In the case of `COC(=O)c1noc2c1CSC1=C2CS(=O)(=O)c2ccccc21`, the growth inhibition is 17.2% (inactive).
On the same count and under the same terms, to `COC1OC(C(C)Br)C2OC(C)(C)OC12` (stereo not given) belongs 9.85% (inactive).

A further experiment in a line: NCI Yeast Anticancer Drug Screen. Data for the mlh1 rad18 strain (AID 175). The following applies: S. cerevisiae mlh1 rad18 strain growth inhibition; at 50.0 µM; hits give high values. An outline of the steps:
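Steps: expose repair-defective yeast to compound; measure growth; express inhibition against vehicle-treated controls.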
`O=C(O)c1cc2ccccc2o1`: the growth inhibition was 30% (inactive).
On the same count and under the same terms, then `O=C(O)CNC(=O)C(Cc1ccccc1)NC(=O)CNC(=O)C(CSC(c1ccccc1)c1ccccc1)NC(=O)C(CSC(c1ccccc1)(c1ccccc1)c1ccccc1)N1C(=O)c2ccccc2C1=O` (stereo not given), with 11% (inactive); and `CC(=O)N1CCC23C(=O)CC4C(=CCOC5CC(=O)N(c6ccccc62)C3C54)C1` (stereo not given), with -4.8% (inactive).
As for `CCCCCCCN1C(=O)C(O)(c2ccc(C3(O)C(=O)N(CCCCCCC)c4ccccc43)s2)c2ccccc21` (stereo not given), the growth inhibition was 14.6% (inactive).
On to `CC(=O)C1C(=O)C(=O)N(c2ccc([N+](=O)[O-])cc2)C1=O` (stereo not given), for which the growth inhibition is -37.5% (inactive).
Still for that read-out and setting: to `Cc1cc([N+](=O)[O-])c2ncccc2c1` belongs -6.95% (inactive); to `CC(=O)c1cccc(NC(=O)OCC2CC3C=CC2C3)c1` (stereo not given), 52.3% (inactive).
As for `Nc1cc(Cl)c2c(c1)C(=O)c1ccccc1-2`, the growth inhibition was -5.4% (inactive).
Same read-out and setting: then `CN(CCSSCCN(C)/N=C/c1ccccc1)/N=C/c1ccccc1`, with -17.1% (inactive); and `Cc1cc(C)n(-c2ccnc(-n3nc(C)cc3C)n2)n1`, with 40.3% (inactive).
On the same count and under the same terms, to `CCO/C=C1/N=C(c2ccccc2Cl)OC1=O` belongs 14.3% (inactive).
Consider `COc1ccc(C2NC(C(=O)O)Cc3c2[nH]c2ccccc32)cc1OC` (stereo not given), for which the growth inhibition is -22% (inactive).
On the same count and under the same terms, then `O=C(Cc1nc2ccccc2[nH]c1=O)c1cccnc1`, with 16.3% (inactive); and `CC(=O)NC1C(OC2C(CO)OC(OCC3OC(n4ccc(N)nc4=O)C(O)C3O)C(NC(C)=O)C2O)OC(CO)C(O)C1O` (stereo not given), with 89.2% (active); and `C#C[C@@H](CCCC)OC(=O)N[C@H](C)c1ccccc1`, with 16.1% (inactive).
The same measure, in the same setting: to `O=C(Nc1cc(C(F)(F)F)ccc1Cl)C(=O)C(C(=O)c1ccc2ccccc2c1)C1OC(=O)c2ccccc21` (stereo not given) belongs 55.5% (inactive); to `Cc1n[n+](CC(=O)c2ccccc2)c2sc(N)nn12`, -70.5% (inactive).
The same measure, in the same setting: to `CC12CCC(C/C1=N\N=C(N)N)C2(C)C` (stereo not given) belongs 6.2% (inactive); to `CC(=O)Nc1cc(Cl)ccc1C`, 24.1% (inactive).
For the compound `C1=Nc2ccccc2/C1=C/c1ccc2c(c1)OCO2`, the growth inhibition was 8.5% (inactive).
Still for that read-out and setting: to `CC(C)=C=CC(C)(C)NS(=O)(=O)NC(C)(C)C=C=C(C)C` belongs 8.35% (inactive); to `ClCCOCc1ccc(Cl)c(Cl)c1`, 9% (inactive).
Take `COC(=O)C1(C(C(=O)c2ccccc2)c2ccccc2)NC(=S)NC(=O)C1C#N` (stereo not given): the growth inhibition is -9.7% (inactive).
As to `O=C1CCCC2=C1C(c1ccc(Cl)c(Cl)c1)C1=C(CCCC1=O)O2`, the growth inhibition was 6.45% (inactive).
On the same count and under the same terms, then `CCOC(=O)CCOc1ccccc1`, with 22.8% (inactive); and `CCOP(=O)(OCCN(C)C)C(c1ccccc1)c1ccccc1` (stereo not given), with 34.6% (inactive); and `Nc1nc(N)c2cc(CNc3ccc(C(=O)NC(C(=O)O)C(=O)O)cc3)ccc2n1`, with -15.6% (inactive).
On the same count and under the same terms, then `CCC1(CC)C(=O)OC(=O)C1(CC)CC`, with -10.4% (inactive); and `O=[N+]([O-])c1ccc(N=NN2CCOCC2)cc1`, with 6.55% (inactive); and `CCc1ccc2c(c1)/C(=N\NC(N)=O)CCC2`, with -9.5% (inactive).
As to `C/C(=N\NC(=O)CCCCC(=O)N/N=C(\C)c1ccc(C)cc1)c1ccc(C)cc1`, the growth inhibition was -2.7% (inactive).
The same measure, in the same setting: to `Fc1ccc(-c2ncc(-c3ccccc3)o2)cc1` belongs -12.9% (inactive); to `O=CNC1(CO)CCCCC1`, 7.9% (inactive); to `CN(C)c1ncnc2c1ncn2CC(O)CN` (stereo not given), -17.2% (inactive).
For the compound `COc1cc(C2CC(C)(N3CCCC3)Oc3cc4c(cc32)OCO4)cc(OC)c1OC` (stereo not given), the growth inhibition is 5.95% (inactive).
Same read-out and setting: then `Cc1cc2ccccc2n1CC(=O)N1CCCC1`, with -11.8% (inactive).
In the case of `Cc1ccccc1CN`, the growth inhibition was 23.6% (inactive).
With `CCn1c2c(c3ccccc31)[C@@H](c1ccc(Cl)cc1)CC1C(=O)N(c3ccccc3)C(=O)C21` (stereo not given in full), the growth inhibition is 35.5% (inactive).
Take `COC(=O)c1noc2c1CSC1=C2CS(=O)(=O)c2ccccc21`: the growth inhibition is 26.6% (inactive).
Still for that read-out and setting: to `COC1OC(C(C)Br)C2OC(C)(C)OC12` (stereo not given) belongs 27.4% (inactive).
